# Data reported in PubChem BioAssay (EPA / NIEHS).
# Where “and” joins values, the source holds several entries; their conditions need not be identical. Identical values can stand only once. Records with an inconclusive call do not appear. Some compounds were tested as several samples or in several runs, with calls that do not always agree. Calls of active or inactive are those of the source. Rule for the calls: active = hit-call score of the fitted dose curve at least 0.9, where 1 is the maximum; inconclusive = response in the unintended direction; inactive = score below 0.9.
# How the values were obtained:
# [1] = target: human Opioid Receptor Mu (Opiate Mu), OPRM1 (gene 4988) (UniProt P35372); assay: NVS_GPCR_hOpiate_mu: NovaScreen (NVS) G Protein-Coupled Receptor Assay for human Opioid Receptor Mu (Opiate Mu) (AID 2283290);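 note: hits lower bound tracer signal versus DMSO meaning displacement of the ligand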
# Sequence of human Opioid Receptor Mu (Opiate Mu), OPRM1 (gene 4988) (P35372 whole entry, looked up): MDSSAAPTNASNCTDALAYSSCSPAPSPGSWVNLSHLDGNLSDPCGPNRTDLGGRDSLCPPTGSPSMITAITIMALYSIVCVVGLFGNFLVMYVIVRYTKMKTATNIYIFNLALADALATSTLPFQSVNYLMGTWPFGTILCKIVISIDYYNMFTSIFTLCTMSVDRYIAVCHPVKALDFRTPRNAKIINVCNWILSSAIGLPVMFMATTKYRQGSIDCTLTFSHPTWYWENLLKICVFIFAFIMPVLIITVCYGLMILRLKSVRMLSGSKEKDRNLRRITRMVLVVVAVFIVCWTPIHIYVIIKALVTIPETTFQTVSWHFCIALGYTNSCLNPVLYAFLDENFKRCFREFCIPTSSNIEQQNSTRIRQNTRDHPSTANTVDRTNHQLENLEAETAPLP
# Outline: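 CHO-derived receptor protein, cell-free; radioligand displacement, filtration + scintillation counting, read at 2.5 h. DMSO = negative control/baseline. Primary: 25 uM single conc, duplicate; secondary: concentration series.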
# [2] = target: Metabotropic glutamate receptor 1 (Rattus norvegicus) (UniProt P23385); assay: NVS_GPCR_rmMGluR1: NovaScreen (NVS) G Protein-Coupled Receptor Assay for rat Glutamate Metabotropic Receptor 1 (MGluR1) (AID 2283305)
# Sequence of Metabotropic glutamate receptor 1 (Rattus norvegicus) (P23385 whole entry, looked up): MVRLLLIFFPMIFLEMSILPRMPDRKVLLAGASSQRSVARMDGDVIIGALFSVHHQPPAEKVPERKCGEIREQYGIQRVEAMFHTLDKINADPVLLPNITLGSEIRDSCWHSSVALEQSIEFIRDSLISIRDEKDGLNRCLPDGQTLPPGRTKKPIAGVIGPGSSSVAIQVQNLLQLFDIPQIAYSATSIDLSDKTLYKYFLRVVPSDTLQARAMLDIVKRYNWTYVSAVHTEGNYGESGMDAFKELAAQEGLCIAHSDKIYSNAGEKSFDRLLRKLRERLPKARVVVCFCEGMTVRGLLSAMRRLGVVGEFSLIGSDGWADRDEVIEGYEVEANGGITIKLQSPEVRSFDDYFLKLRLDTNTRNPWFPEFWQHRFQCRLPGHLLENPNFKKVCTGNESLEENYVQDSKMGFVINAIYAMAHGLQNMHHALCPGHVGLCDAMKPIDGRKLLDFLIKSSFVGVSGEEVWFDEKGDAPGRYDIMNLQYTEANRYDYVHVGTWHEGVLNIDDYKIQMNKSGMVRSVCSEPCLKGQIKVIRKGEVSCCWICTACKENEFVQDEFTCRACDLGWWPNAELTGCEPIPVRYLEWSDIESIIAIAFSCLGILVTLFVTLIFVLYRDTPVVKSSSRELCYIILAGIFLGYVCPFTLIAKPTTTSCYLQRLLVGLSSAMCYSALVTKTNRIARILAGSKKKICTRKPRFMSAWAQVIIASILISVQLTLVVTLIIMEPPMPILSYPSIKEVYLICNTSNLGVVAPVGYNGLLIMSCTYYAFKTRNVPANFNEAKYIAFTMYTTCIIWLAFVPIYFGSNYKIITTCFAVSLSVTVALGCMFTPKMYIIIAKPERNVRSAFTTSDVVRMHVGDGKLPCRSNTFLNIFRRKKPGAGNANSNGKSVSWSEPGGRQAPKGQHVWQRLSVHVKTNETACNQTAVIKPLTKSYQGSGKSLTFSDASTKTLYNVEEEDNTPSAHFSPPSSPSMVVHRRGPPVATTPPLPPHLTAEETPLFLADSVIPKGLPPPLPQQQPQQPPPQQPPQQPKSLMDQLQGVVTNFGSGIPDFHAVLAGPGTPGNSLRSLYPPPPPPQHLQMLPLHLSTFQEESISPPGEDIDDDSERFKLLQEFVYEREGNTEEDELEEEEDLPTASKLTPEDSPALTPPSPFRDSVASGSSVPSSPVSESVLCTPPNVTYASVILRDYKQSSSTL
# Outline: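 Rat cerebellum membrane preparation, radioligand displacement binding read by filter-based scintillation counting 1 hour after dosing. Initial duplicate single-point screen at 25 uM, then concentration-response up to 50 uM; loss of signal versus DMSO baseline scored.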
# [3] = target: rat Histamine Receptor (H3), Hrh3 (gene 85268) (UniProt Q9QYN8); assay: NVS_GPCR_rH3: NovaScreen (NVS) G Protein-Coupled Receptor Assay for rat Histamine Receptor (H3) (AID 2283303)
# Outline: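 Rat forebrain membranes incubated 1 h with compound; radioligand displacement measured by filter-based scintillation counting. Single-concentration duplicates at 25 µM, then concentration-response up to 50 µM, relative to DMSO.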
# [4] = target: guinea pig Bradykinin Receptor B2 (BK2), BDKRB2 (gene 100135486) (UniProt O70526); assay: NVS_GPCR_gBK2: NovaScreen (NVS) G Protein-Coupled Receptor Assay for guinea pig Bradykinin Receptor B2 (BK2) (AID 2283292)
# Sequence of guinea pig Bradykinin Receptor B2 (BK2), BDKRB2 (gene 100135486) (O70526 whole entry, looked up): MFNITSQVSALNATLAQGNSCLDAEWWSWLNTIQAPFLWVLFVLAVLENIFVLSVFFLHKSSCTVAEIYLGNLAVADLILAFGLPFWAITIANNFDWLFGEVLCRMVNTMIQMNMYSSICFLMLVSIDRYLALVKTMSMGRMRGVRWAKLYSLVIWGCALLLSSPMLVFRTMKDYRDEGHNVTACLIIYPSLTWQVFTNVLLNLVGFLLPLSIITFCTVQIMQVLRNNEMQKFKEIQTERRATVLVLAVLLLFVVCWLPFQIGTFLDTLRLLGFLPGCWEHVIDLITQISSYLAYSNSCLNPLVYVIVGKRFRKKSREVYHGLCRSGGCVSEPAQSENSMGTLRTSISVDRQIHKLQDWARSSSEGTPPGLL
# Description: NVS_GPCR_gBK2 is a biochemical, single-readout assay that uses extracted gene-proteins from Guinea pig ileum membranes in a tissue-based cell-free assay. Measurements were taken 1 hour after chemical dosing in a 48-well plate.NVS_GPCR_gBK2 is one of one assay component(s) measured or calculated from the NVS_GPCR_gBK2 assay. It is designed to make measurements of radioligand binding, a form of binding reporter, as detected with scintillation counting signals by Filter-based radiodetection technology.Data from the assay component NVS_GPCR_gBK2 was analyzed into 1 assay endpoint. This assay endpoint, NVS_GPCR_gBK2, was analyzed in the positive analysis fitting direction relative to DMSO as the negative control and baseline of activity. Using a type of binding reporter, loss-of-signal activity can be used to understand changes in the binding as they relate to the gene Bdkrb2. Furthermore, this assay endpoint can be referred to as a primary readout, because the performed assay has only produced 1 assay endpoint. To generalize the intended target to other relatable targets, this assay endpoint is annotated to the gpcr intended target family, where the subfamily is rhodopsin-like receptor.
# Binding assays used specific radioligands (tritiated, iodinated) with non-radioactive competitive displacement ligands in agonist or antagonist protocols (as indicated) and various reference compounds and inhibitors to titrate specific binding to receptors and transporters. Most enzyme assays (CYPs, kinases, phosphatases, proteases, HDACs) used recombinant protein and specific substrates (fluorescence mostly, some colorimetric and radioactive) and inhibitors, followed by a biochemical separation of substrate and product. All assays for the biochemical HTS were initially run in duplicate at a single concentration (10 uM for CYP450 assays and 25 uM for all others). […]
# [5] = target: guinea pig Serotonin, 5-Hydroxytryptamine Receptor 4 (5HT4), HTR4 (gene 100135548) (UniProt O70528); assay: NVS_GPCR_g5HT4: NovaScreen (NVS) G Protein-Coupled Receptor Assay for guinea pig Serotonin, 5-Hydroxytryptamine Receptor 4 (5HT4) (AID 2283294)
# Sequence of guinea pig Serotonin, 5-Hydroxytryptamine Receptor 4 (5HT4), HTR4 (gene 100135548) (O70528 whole entry, looked up): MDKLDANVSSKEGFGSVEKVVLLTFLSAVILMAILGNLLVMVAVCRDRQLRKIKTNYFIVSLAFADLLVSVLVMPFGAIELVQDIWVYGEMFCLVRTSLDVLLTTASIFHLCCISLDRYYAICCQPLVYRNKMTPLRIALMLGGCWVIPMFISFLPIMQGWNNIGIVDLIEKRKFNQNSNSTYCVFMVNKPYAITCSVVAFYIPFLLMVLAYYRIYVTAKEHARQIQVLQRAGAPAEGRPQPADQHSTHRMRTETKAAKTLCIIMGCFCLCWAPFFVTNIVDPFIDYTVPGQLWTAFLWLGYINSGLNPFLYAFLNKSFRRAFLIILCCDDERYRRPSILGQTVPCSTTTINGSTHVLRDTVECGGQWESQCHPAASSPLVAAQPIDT
# Outline: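 Guinea pig striatal membranes; radioligand competitive displacement, filtration and scintillation counting after 1 h. Primary screen in duplicate at 25 uM; actives then tested in concentration series; loss of binding signal fitted relative to DMSO.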
# [6] = target: rat Adrenergic Receptor, Alpha 2 (Adra2), Non-selective Binding, Adra2a (gene 25083) (UniProt P22909); assay: NVS_GPCR_rAdra2_NonSelective: NovaScreen (NVS) G Protein-Coupled Receptor Assay for rat Adrenergic Receptor, Alpha 2 (Adra2), Non-selective Binding (AID 2283299)
# Sequence of rat Adrenergic Receptor, Alpha 2 (Adra2), Non-selective Binding, Adra2a (gene 25083) (P22909 whole entry, looked up): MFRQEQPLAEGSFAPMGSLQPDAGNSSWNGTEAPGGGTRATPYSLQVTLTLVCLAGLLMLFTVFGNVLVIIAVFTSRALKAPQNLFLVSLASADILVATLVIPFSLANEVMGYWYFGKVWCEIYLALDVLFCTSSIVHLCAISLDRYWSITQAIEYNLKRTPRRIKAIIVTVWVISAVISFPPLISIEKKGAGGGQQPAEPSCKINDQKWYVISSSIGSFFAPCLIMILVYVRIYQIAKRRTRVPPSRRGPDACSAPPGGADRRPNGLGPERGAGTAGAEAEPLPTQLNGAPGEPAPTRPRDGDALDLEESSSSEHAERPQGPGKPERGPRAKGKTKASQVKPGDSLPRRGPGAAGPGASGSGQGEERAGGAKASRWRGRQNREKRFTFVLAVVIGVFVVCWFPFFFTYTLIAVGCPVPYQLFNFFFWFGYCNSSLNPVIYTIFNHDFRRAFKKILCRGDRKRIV
# Outline: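 Rat cortical membranes, radioligand competitive displacement read by filter-based scintillation counting 1.25 hours after dosing. Primary screen in duplicate at 25 uM; actives followed up in concentration series.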
# [7] = target: rat Gamma-Aminobutyric Acid Type B Receptor (GABBR), Gabbr1 (gene 81657) (UniProt Q9Z0U4); assay: NVS_GPCR_rGABBR: NovaScreen (NVS) G Protein-Coupled Receptor Assay for rat Gamma-Aminobutyric Acid Type B Receptor (GABBR) (AID 2283301)
# Sequence of rat Gamma-Aminobutyric Acid Type B Receptor (GABBR), Gabbr1 (gene 81657) (Q9Z0U4 whole entry, looked up): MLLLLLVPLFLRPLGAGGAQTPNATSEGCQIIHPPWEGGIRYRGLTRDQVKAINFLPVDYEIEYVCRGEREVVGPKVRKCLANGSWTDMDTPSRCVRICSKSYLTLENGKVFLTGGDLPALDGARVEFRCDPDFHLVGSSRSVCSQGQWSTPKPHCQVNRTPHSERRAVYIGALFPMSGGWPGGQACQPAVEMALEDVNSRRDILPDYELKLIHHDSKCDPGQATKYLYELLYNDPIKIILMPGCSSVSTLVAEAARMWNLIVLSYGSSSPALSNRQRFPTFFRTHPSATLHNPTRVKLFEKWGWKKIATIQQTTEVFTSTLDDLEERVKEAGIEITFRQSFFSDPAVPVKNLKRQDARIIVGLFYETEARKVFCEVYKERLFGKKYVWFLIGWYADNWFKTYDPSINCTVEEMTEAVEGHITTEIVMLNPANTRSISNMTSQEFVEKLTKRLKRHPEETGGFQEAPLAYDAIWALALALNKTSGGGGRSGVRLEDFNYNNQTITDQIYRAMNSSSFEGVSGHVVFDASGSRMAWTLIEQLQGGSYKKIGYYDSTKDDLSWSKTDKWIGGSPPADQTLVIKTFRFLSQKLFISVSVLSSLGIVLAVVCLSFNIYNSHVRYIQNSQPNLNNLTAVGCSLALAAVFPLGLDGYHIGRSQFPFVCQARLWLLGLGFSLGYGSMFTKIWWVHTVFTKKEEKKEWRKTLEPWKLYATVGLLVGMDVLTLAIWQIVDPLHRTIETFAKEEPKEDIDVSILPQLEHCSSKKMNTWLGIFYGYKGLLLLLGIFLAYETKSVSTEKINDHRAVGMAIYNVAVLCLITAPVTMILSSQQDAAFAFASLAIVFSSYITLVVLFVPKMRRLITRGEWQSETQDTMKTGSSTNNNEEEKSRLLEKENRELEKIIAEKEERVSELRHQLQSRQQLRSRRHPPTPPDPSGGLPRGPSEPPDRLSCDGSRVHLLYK
# Outline: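 Radioligand displacement on rat cortical membranes, 1 h, filter-based scintillation counting. Primary screen at 25 uM in duplicate; compounds passing threshold re-tested in concentration-response up to 50 uM; loss of binding fitted against DMSO.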
# [8] = target: rat Adrenergic, Alpha 1A Receptor (Adra1A), Adra1a (gene 29412) (UniProt P43140); assay: NVS_GPCR_rAdra1A: NovaScreen (NVS) G Protein-Coupled Receptor Assay for rat Adrenergic, Alpha 1A Receptor (Adra1A) (AID 2283296)
# Description: NVS_GPCR_rAdra1A is a biochemical, single-readout assay that uses extracted gene-proteins from Rat cortical membranes (pretreated with chlorethyl clonidine-CEC) in a tissue-based cell-free assay. Measurements were taken 1 hour after chemical dosing in a 48-well plate.NVS_GPCR_rAdra1A is one of one assay component(s) measured or calculated from the NVS_GPCR_rAdra1A assay. It is designed to make measurements of radioligand binding, a form of binding reporter, as detected with scintillation counting signals by Filter-based radiodetection technology.Data from the assay component NVS_GPCR_rAdra1A was analyzed into 1 assay endpoint. This assay endpoint, NVS_GPCR_rAdra1A, was analyzed in the positive analysis fitting direction relative to DMSO as the negative control and baseline of activity. Using a type of binding reporter, loss-of-signal activity can be used to understand changes in the binding as they relate to the gene Adra1a. Furthermore, this assay endpoint can be referred to as a primary readout, because the performed assay has only produced 1 assay endpoint. To generalize the intended target to other relatable targets, this assay endpoint is annotated to the gpcr intended target family, where the subfamily is rhodopsin-like receptor. […]
# [9] = target: rat Adrenergic Receptor, Beta (Adrb), Non-selective Binding, Adrb1 (gene 24925) (UniProt P18090); assay: NVS_GPCR_rAdrb_NonSelective: NovaScreen (NVS) G Protein-Coupled Receptor Assay for rat Adrenergic Receptor, Beta (Adrb), Non-selective Binding (AID 2283298)
# Sequence of rat Adrenergic Receptor, Beta (Adrb), Non-selective Binding, Adrb1 (gene 24925) (P18090 whole entry, looked up): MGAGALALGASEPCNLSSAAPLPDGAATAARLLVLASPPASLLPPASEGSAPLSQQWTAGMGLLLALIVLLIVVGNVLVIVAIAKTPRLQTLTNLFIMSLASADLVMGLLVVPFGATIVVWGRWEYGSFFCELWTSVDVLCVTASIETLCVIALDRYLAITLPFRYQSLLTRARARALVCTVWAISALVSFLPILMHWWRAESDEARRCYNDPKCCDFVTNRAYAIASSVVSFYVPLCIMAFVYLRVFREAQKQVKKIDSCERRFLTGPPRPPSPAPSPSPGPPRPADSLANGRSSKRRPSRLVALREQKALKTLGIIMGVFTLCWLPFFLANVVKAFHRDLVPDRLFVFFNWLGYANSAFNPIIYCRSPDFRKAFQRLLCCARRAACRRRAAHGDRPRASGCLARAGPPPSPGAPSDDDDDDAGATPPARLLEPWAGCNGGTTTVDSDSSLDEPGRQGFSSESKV
# Outline: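 Non-selective beta-adrenergic radioligand binding in rat cortical membranes, 1 h incubation, filter-based scintillation read-out. Primary screen 25 uM in duplicate; hits retested in concentration-response up to 50 uM, DMSO baseline.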
# [10] = target: mouse Cholecystokinin, CCK2 Receptor (CCKB), Cckbr (gene 12426) (UniProt P56481); assay: NVS_GPCR_mCKKBCentral: NovaScreen (NVS) G Protein-Coupled Receptor Assay for mouse Cholecystokinin, CCK2 Receptor (CCKB) (AID 2283293)
# Sequence of mouse Cholecystokinin, CCK2 Receptor (CCKB), Cckbr (gene 12426) (P56481 whole entry, looked up): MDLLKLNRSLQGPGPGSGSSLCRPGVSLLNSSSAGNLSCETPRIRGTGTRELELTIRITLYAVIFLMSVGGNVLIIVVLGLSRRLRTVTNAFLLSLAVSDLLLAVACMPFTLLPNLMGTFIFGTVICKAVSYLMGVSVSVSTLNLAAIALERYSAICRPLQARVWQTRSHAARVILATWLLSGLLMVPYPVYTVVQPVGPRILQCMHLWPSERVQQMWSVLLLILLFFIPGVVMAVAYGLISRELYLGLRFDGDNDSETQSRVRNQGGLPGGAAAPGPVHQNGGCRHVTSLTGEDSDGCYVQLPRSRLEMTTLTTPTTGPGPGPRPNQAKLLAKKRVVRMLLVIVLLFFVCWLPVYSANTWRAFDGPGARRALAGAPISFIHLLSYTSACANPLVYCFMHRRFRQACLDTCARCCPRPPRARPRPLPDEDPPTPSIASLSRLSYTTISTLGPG
# Outline: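 Radioligand displacement binding on mouse forebrain membranes, 2 h exposure, filter-based scintillation counting. Primary screen in duplicate at 25 uM; actives (e.g. ≥30% inhibition) retested in concentration-response up to 50 uM; loss of binding signal relative to DMSO.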
compound,measurement,setting,value
CC(C)CCCCCCc1ccc(O)cc1,AC50,[1],15.8 µM (active)
O=C(c1ccc(O)cc1O)c1ccc(O)cc1O,outcome,[2],inactive
CCC(C)OC(=O)N1CCCCC1CCO (stereo not given),outcome,[1],inactive
CCCCOCCOCCOCc1cc2c(cc1CCC)OCO2,outcome,[2],inactive
CCCOC(=O)NCCCN(C)C,AC50,[3],18.1 µM (active)
CCCOC(=O)c1ccc(C(=O)OCCC)nc1,outcome,[4],inactive
Oc1ccc(C(c2ccc(O)cc2)C(Cl)(Cl)Cl)cc1,AC50,[1],3.58 µM (active)
same,AC50,[5],2.7 µM (active)
S=C(S)NCCNC(=S)S.[Mn+2].[S-]C([S-])=NCCN=C([S-])[S-].[Zn+2],AC50,[1],154 nM (active) and 3.46 µM (active) and 9.37 µM (active)
same,outcome,[1],inactive
same,AC50,[4],9.72 µM (active) and 9.3 µM (active) and 26.6 µM (active)
same,AC50,[5],31.1 µM (active)
same,outcome,[5],inactive
same,AC50,[6],12.5 µM (active) and 15.4 µM (active)
same,outcome,[6],inactive
CCCCCOC(=O)COc1cc(N2C(=O)C3=C(CCCC3)C2=O)c(F)cc1Cl,outcome,[1],inactive
COC(=O)c1ccccc1S(=O)(=O)NC(=O)Nc1nc(OC(F)F)cc(OC(F)F)n1,outcome,[7],inactive
C=CCOC(Cn1ccnc1)c1ccc(Cl)cc1Cl (stereo not given),AC50,[1],11.2 µM (active)
same,AC50,[5],5.39 µM (active)
same,AC50,[8],17.3 µM (active)
CCOC(=O)[C@H](C)Oc1ccc(Oc2nc3ccc(Cl)cc3o2)cc1,outcome,[9],inactive
S=C([S-])NCCNC(=S)[S-].[Mn+2],AC50,[1],3.16 µM (active)
same,AC50,[4],30.5 µM (active)
same,AC50,[5],25 µM (active)
same,outcome,[6],inactive
CC(C)(c1ccc(O)cc1)c1ccc(O)cc1,AC50,[1],15.3 µM (active) [middle of 4 runs]
same,outcome,[1],inactive
same,AC50,[10],31.2 µM (active) and 19.2 µM (active) and 16.3 µM (active)
same,AC50,[5],10.4 µM (active) and 24.2 µM (active) and 15.1 µM (active)
same,outcome,[6],inactive
